Reference: PubChem BioAssay (Tox21)
Unmarked numbers belong to inactive results. Calls follow the shape of the dose curve; as a rule, active = well fitted activation curve with a large enough effect in the repeat runs; inconclusive = weak or mixed curves; inactive = flat fitted curve, though single readings scatter.

Assay: A CellTox Green Cytotoxicity Assay to monitor cytotoxicity in HEK293 cells - 0 hour (AID 1224869); also: nearly all actives have a fitted effect of over 50% in size
Conditions: CellTox Green fluorescence; series mostly up to 76.8 µM; cytotoxicity: at the top concentration
Excerpt: National Center for Advancing Translational Sciences [NCATS]
NIH Chemical Genomics Center [NCGC]
U.S. Environmental Protection Agency [EPA]
National Institutes of Environmental Health Sciences [NIEHS]
National Toxicology Program [NTP]
Cell-based models are critical for drug discovery. Determining the natural cytotoxic effects resulting from test compounds is an essential research activity. A CellTox Green Cytotoxicity Assay to monitor cytotoxicity in real time of continues cell culture during 40 hours of the compound treatment was used to screen Tox21 10K library compounds in Hek293 cells. CellTox Green Cytotoxicity Assay is a nonlytic, homogeneous, biofluorescent method to measure cytotoxicity in cell culture after experimental manipulation. The assay system uses a proprietary asymmetric cyanine dye that is excluded from viable cells but preferentially stains the dead cell's DNA. […] Viable cells produce no appreciable increases in fluorescence. Therefore, the fluorescence signal produced by the binding interaction with dead cell DNA is proportional to cytotoxicity.
The mixture of Hek293 cell suspension and reagents were dispensed at 600cells/6 ul/well in 1536-well tissue culture treated black solid bottom plates using a Multidrop dispenser. After the assay plates were incubated at a 37 C/5% CO2 incubator for 5 hours, 23 nL of compounds dissolved in DMSO, positive and negative controls was transferred to the assay plate by a pintool work station. The plates were incubated at 37 C for 40 hours. The fluorescence intensity were measured at 0h, 8h, 16h, 24h, 32h and 40h time points using ViewLux plate reader during compound treatment.
% is scaled to controls: 0 for no effect and ±100 for the full control effect.

| SMILES | cytotoxicity |
| --- | --- |
| CNCCc1ccccn1 | -2.04% [at 35.3 µM] |
| Cc1ccc(Br)cc1 | -0.0363% |
| O=C[C@@H](O)[C@H](O)[C@H](O)CO | 0.203% |
| C=CC(C)(CCC=C(C)C)OC(=O)C(C)C (stereo not given) | -6.89% |
| CCCCCC(=O)CC | -6.96% |
| CC(=O)SC[C@@H](C)C(=O)N1CCC[C@H]1C(=O)N[C@@H](Cc1ccccc1)C(=O)O | 6.61% [at 35.3 µM] |
| CCCCCCCCCCCCCCCC(=O)OC | -0.154% [at 15.8 µM] |
| CC(C)OC(=O)C(C(=O)OC(C)C)=C1SC=CS1 | 0% [at 35.3 µM] |
| C=COCCCCO | 2.21% |
| CCOC(=O)CC(C(C)=O)C(C)=O | 0.563% |
| NCC1CCC(C(=O)Oc2ccc(CCC(=O)O)cc2)CC1 (stereo not given) | -0.293% [at 35.3 µM] |
| O=S(=O)(O)c1ccc(Cl)cc1 | -1.54% |
| CCCC(=O)C(CC)Sc1ccoc1C (stereo not given) | 0.0032% |
| CC(=O)SCC(CC(=O)c1ccc(C)cc1)C(=O)O (stereo not given) | -1.56% [at 35.3 µM] |
| CC(CN1CC(=O)NC(=O)C1)N1CC(=O)NC(=O)C1 (stereo not given) | -0.165% |
| O=Cc1ccccc1S(=O)(=O)O | -1.47% |
| COC(=O)c1ccc(NC(C)=O)cc1OC | 0.191% [at 35.3 µM] |
| Cc1nnc(C(=O)NC(C)(C)c2nc(C(=O)NCc3ccc(F)cc3)c(O)c(=O)n2C)o1 | 8.97% [at 35.3 µM] |
| O=C1CCCc2c(O)cccc21 | -2.69% [at 35.3 µM] |
| CC(C)(C)c1ccc(N)cc1 | 5.55% |

| SMILES | cytotoxicity |
| --- | --- |
| O=C(O)CCCCCCCCCC(=O)O | -7.77% |
| CCCCC(O)/C=C(C)/C=C/C=C/C(=O)N1CCCC1=O (stereo not given) | -4.08% [at 35.3 µM] |
| COc1ccccc1N1CCN(CC(O)COc2cc(OC)c(OC)c(OC)c2)CC1 (stereo not given) | 1.42% [at 35.3 µM] |
| CCCCc1ccc(Cl)cc1 | -1.05% |
| CC(C)C(C)C | 1.44% |
| CNC(C)=O | -6.17% |
| CC(=O)Nc1ccc(S(=O)(=O)Nc2cc(C)on2)cc1 | 0.505% [at 35.3 µM] |
| NNC(=O)CCCCC(=O)NN | 2.75% |
| CC(C)(O)CCCC1=CCC(C=O)CC1 (stereo not given) | -0.826% |
| Nc1cc(S(=O)(=O)O)ccc1O | 2.08% |
| CC(C)(C)C(=O)CC(=O)C(C)(C)C | -14.8% |
| N=C(N)S(=O)O | -5.15% |
| CC(C)C(=O)Nc1cccc(C2CN3CCSC3=N2)c1 (stereo not given) | 2.03% [at 35.3 µM] |
| C/C=C(\C)C(=O)OC/C=C(\C)CCC=C(C)C | 0.633% |
| O=c1c(O)c(O)c1=O | 3.03% |
| CC(C)OCCO | -4.84% |
| CC(C)CC(O)Cc1ccccc1 (stereo not given) | 3.56% |
| COc1cc(OC)cc(OC)c1 | 5.4% [at 35.3 µM] |
| CCCOc1ccc(C(=O)OCCN(CC)CC)cc1N | 2.72% [at 35.3 µM] |
| Cc1ccc(O)c(C(=O)c2ccccc2)c1 | -4.88% |
